# How the values were obtained:
# Assay in all cases: DAPPL (digital affinity profiling via proximity ligation, sequencing); 10 mM Tris-HCl pH 7.5, 50 mM NaCl, 1 mM DTT, 4% glycerol, room temperature, 30 min; GST-TFs on glutathione beads, 16-mer random dsDNA library, 0.1% formaldehyde crosslink after washing; high values mean tight binding
# [1] = target: T1, FLI1 (Homo sapiens, UniProt Q01543 1-452); details: protein: recombinant; tags: N-terminal GST; dsDNA, one strand shown
# T1 sequence: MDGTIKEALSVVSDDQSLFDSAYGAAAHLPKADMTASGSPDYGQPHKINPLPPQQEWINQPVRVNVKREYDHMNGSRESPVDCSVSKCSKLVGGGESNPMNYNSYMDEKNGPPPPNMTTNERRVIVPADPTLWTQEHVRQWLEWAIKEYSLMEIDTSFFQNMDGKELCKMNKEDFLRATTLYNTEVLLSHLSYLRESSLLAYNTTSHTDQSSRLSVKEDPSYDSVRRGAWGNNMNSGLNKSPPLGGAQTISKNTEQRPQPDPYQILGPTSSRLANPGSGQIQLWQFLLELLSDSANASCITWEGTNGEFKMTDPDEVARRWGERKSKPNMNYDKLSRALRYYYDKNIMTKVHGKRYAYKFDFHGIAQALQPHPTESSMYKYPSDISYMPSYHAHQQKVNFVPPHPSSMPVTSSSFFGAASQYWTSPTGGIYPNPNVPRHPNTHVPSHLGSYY
# Outline: (§1)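 A tag-only sample was pooled with DNA-barcoded human transcription factors that had been expressed in yeast as GST fusions and captured on glutathione beads. The pools were incubated for 30 min at room temperature with 200 nmole of a random double-stranded 16-mer DNA library in Tris/NaCl/DTT/glycerol buffer, then washed, crosslinked with 0.1% formaldehyde, proximity-ligated (BsaI/T4 ligase, 1 h, 37 °C), PCR-amplified and sequenced on an Illumina NextSeq500. Binding signal is each hexamer's read frequency for a factor divided by its frequency for the tag-only sample.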
# [2] = target: T2, ELK1 (Homo sapiens, UniProt P19419 1-428); details: protein: recombinant; tags: N-terminal GST; dsDNA, one strand shown
# T2 sequence: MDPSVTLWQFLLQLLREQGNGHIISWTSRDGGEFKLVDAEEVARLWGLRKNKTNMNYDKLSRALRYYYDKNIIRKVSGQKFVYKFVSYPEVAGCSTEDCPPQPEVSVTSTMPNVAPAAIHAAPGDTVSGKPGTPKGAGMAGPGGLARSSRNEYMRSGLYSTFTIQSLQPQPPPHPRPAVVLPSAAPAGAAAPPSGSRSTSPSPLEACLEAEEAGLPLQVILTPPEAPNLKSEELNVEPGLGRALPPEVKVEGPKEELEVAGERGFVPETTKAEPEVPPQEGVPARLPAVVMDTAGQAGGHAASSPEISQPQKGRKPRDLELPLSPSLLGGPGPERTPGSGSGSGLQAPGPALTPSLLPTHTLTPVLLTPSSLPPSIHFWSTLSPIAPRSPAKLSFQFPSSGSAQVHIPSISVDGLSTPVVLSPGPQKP
# Outline: as §1
# [3] = target: T3, GABPA (Homo sapiens, UniProt Q06546 1-454); details: protein: recombinant; tags: N-terminal GST; dsDNA, one strand shown
# T3 sequence: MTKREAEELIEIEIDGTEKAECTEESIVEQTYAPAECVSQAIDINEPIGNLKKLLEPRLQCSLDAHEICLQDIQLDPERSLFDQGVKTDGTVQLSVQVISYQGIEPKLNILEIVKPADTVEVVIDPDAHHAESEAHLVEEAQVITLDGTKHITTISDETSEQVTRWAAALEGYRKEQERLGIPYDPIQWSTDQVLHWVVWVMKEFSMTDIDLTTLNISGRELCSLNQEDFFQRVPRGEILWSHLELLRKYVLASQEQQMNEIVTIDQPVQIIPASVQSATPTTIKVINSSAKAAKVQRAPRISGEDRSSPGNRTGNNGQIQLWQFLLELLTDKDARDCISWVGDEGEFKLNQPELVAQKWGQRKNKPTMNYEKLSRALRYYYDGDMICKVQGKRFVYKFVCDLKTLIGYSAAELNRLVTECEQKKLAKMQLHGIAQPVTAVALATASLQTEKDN
# Outline: as §1
# [4] = target: T4, ERG (Homo sapiens, UniProt P11308 1-479); details: protein: recombinant; tags: N-terminal GST; dsDNA, one strand shown
# T4 sequence: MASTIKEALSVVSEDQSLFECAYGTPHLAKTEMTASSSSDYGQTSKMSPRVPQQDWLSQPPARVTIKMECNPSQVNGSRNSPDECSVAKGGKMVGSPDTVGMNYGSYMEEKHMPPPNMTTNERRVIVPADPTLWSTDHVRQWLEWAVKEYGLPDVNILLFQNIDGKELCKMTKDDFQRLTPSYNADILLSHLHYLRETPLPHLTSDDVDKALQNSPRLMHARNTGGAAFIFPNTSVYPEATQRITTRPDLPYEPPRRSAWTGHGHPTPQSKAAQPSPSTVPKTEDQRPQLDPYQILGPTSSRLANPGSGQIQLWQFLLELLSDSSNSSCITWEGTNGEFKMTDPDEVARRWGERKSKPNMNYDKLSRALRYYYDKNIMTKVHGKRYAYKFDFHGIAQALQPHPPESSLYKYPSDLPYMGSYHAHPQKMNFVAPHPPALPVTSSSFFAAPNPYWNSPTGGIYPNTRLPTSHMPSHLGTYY
# Outline: as §1
# [5] = target: ELF1 (Homo sapiens, UniProt P32519 1-619); details: protein: recombinant; tags: N-terminal GST; dsDNA, one strand shown
# Sequence of ELF1 (P32519 whole entry): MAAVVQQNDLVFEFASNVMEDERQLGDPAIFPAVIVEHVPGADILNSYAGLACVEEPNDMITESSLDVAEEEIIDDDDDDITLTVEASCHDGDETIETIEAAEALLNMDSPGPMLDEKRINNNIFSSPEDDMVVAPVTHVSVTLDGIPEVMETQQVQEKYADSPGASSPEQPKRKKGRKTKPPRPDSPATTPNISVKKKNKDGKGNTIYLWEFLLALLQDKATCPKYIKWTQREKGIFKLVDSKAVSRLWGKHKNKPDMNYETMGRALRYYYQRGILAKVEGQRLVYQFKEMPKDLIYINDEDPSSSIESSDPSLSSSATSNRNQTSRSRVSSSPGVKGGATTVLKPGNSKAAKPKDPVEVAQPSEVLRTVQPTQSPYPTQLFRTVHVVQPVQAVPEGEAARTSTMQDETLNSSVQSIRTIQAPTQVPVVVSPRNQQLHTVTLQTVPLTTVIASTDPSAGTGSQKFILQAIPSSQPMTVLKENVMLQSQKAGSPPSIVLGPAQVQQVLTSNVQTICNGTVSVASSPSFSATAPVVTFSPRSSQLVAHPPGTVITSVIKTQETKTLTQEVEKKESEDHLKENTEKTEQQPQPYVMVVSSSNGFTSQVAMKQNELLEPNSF
# Outline: as §1
# [6] = target: T5, EHF (Homo sapiens, UniProt Q9NZC4 1-300); details: protein: recombinant; tags: N-terminal GST; dsDNA, one strand shown
# T5 sequence: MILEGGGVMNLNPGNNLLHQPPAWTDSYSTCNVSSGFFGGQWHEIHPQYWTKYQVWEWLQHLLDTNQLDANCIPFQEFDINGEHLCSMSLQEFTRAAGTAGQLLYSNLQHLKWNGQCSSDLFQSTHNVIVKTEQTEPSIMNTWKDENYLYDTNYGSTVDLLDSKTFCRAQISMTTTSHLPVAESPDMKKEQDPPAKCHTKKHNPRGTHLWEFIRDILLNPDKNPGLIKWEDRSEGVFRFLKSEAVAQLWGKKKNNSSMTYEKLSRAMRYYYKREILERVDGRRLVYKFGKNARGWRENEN
# Outline: as §1
# [7] = target: SPI1 (Homo sapiens, UniProt P17947 1-270); details: protein: recombinant; tags: N-terminal GST; dsDNA, one strand shown
# Outline: as §1
# [8] = target: SPIB (Homo sapiens, UniProt Q01892 1-262); details: protein: recombinant; tags: N-terminal GST; dsDNA, one strand shown
# Sequence of SPIB (Q01892 whole entry): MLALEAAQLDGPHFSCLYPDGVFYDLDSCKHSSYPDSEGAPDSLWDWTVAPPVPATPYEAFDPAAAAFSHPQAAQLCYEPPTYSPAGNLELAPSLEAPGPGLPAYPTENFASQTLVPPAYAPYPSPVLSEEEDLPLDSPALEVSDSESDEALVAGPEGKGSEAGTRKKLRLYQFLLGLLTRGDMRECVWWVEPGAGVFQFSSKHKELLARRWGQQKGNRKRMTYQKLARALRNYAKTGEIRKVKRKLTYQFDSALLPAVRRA
# Outline: as §1
# [9] = target: T6, ELK3 (Homo sapiens, UniProt P41970 1-407); details: protein: recombinant; tags: N-terminal GST; dsDNA, one strand shown
# T6 sequence: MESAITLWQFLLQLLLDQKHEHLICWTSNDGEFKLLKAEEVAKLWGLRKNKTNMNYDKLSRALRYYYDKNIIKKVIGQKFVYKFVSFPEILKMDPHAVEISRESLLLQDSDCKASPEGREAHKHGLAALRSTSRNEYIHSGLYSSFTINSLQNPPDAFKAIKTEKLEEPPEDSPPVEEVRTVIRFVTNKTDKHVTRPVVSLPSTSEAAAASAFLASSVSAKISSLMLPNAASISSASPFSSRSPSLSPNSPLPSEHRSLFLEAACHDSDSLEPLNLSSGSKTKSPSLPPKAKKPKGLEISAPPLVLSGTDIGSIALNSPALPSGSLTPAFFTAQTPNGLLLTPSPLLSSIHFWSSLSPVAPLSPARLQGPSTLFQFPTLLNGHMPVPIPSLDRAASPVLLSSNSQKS
# Outline: as §1
# [10] = target: T7, FEV (Homo sapiens, UniProt Q99581 1-238); details: protein: recombinant; tags: N-terminal GST; dsDNA, one strand shown
# T7 sequence: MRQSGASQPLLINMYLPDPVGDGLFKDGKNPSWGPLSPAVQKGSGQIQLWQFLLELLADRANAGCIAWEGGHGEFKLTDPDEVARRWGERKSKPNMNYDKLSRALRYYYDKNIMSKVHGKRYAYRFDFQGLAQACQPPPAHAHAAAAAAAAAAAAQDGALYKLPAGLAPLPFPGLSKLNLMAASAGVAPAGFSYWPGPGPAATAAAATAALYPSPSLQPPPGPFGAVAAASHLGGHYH
# Outline: as §1
# [11] = target: ETV5 (Homo sapiens, UniProt P41161 1-510); details: protein: recombinant; tags: N-terminal GST; dsDNA, one strand shown
# Sequence of ETV5 (P41161 whole entry): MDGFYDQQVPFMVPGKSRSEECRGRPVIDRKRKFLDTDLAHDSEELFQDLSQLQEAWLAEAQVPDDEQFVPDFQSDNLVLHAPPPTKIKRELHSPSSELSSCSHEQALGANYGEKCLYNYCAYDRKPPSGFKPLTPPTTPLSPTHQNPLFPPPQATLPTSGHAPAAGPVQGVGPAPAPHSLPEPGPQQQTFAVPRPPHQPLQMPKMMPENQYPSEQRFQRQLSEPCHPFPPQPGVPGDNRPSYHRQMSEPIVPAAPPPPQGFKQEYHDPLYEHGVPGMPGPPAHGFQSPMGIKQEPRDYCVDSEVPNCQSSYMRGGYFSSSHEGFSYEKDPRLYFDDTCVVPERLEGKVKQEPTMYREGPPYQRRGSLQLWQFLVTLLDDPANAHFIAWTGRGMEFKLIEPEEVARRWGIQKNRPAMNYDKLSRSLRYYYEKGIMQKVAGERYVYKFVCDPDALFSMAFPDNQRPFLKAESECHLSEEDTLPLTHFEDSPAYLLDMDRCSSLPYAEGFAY
# Outline: as §1
# [12] = target: HSF1 (Homo sapiens, UniProt Q00613 1-529); details: protein: recombinant; tags: N-terminal GST; chain copies: 3; dsDNA, one strand shown
# Sequence of HSF1 (Q00613 whole entry): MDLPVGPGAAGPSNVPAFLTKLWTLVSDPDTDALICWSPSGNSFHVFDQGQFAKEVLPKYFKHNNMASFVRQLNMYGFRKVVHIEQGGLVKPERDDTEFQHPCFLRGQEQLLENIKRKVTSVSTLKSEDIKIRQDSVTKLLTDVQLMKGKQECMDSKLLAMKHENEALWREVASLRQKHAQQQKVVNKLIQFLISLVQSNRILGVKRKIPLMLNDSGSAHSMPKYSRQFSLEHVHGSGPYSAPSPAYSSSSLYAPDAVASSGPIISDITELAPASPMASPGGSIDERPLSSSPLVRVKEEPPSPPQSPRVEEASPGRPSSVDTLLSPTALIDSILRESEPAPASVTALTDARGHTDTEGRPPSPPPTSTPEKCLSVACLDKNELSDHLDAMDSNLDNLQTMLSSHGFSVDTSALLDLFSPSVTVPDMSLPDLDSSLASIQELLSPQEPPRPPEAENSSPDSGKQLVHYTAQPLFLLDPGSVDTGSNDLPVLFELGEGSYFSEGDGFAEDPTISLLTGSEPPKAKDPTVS
# Outline: as §1
# [13] = target: T8, SPIC (Homo sapiens, UniProt Q8N5J4 1-248); details: protein: recombinant; tags: N-terminal GST; dsDNA, one strand shown
# T8 sequence: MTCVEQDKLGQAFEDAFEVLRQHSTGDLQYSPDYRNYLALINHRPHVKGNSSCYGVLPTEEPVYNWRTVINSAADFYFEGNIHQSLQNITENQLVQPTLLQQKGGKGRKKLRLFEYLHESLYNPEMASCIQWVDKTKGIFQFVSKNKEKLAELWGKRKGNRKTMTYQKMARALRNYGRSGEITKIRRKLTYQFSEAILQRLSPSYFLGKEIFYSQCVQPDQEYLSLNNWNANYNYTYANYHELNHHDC
# Outline: as §1
# [14] = target: ELF4 (Homo sapiens, UniProt Q99607 1-663); details: protein: recombinant; tags: N-terminal GST; dsDNA, one strand shown
# Sequence of ELF4 (Q99607 whole entry): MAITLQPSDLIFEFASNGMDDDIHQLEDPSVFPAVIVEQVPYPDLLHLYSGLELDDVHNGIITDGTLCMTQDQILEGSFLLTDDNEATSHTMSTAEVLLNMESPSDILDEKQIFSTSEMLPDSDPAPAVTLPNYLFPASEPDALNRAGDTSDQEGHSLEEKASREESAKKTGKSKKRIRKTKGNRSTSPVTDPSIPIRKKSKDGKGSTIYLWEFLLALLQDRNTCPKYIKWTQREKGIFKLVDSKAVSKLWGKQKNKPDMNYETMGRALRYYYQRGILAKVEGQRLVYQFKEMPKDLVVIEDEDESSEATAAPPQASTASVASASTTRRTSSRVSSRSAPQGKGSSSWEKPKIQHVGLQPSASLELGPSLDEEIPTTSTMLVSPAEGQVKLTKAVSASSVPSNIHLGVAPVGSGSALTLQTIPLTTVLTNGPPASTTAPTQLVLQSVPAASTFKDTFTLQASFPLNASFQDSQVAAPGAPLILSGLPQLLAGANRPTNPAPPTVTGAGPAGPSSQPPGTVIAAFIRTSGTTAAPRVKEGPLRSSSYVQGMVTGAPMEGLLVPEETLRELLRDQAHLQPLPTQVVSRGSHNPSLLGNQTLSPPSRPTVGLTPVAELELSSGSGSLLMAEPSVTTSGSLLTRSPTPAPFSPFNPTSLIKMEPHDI
# Outline: as §1
# [15] = target: T9, ELK4 (Homo sapiens, UniProt P28324-2 1-405); details: protein: recombinant; tags: N-terminal GST; dsDNA, one strand shown
# T9 sequence: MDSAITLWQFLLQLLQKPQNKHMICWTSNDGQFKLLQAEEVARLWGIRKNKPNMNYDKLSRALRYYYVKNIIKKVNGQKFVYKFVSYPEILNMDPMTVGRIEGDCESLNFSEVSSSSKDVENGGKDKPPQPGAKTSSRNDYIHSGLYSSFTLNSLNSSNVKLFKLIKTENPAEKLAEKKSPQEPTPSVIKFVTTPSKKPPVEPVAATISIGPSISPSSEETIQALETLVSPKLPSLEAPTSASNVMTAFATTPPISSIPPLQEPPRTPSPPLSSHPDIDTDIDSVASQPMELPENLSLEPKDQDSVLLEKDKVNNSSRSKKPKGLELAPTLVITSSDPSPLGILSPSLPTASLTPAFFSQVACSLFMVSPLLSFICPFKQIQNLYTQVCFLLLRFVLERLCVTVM
# Outline: as §1
# [16] = target: T10, ETV2 (Homo sapiens, UniProt O00321 1-342); details: protein: recombinant; tags: N-terminal GST; dsDNA, one strand shown
# T10 sequence: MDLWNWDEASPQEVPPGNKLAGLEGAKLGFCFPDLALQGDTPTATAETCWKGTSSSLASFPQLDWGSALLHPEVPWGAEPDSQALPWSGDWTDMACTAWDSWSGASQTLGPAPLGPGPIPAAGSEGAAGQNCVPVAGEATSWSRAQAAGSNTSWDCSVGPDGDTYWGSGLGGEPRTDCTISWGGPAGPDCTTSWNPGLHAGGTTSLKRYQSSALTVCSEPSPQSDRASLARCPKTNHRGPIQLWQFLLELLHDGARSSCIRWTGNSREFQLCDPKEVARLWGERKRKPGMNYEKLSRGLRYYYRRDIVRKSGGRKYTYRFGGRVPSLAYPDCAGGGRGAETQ
# Outline: as §1
# [17] = target: T11, ELF3 (Homo sapiens, UniProt P78545 1-371); details: protein: recombinant; tags: N-terminal GST; dsDNA, one strand shown
# T11 sequence: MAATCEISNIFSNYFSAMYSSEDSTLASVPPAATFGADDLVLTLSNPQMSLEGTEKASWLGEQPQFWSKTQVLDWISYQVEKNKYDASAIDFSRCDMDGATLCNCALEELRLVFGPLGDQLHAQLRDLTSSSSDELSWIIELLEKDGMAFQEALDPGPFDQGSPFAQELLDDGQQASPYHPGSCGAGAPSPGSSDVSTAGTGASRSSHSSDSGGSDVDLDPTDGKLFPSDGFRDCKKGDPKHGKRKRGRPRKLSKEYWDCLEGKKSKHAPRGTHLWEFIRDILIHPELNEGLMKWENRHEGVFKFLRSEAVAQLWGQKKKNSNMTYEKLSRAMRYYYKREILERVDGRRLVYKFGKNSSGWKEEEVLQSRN
# Outline: as §1
# [18] = target: CRX (Homo sapiens, UniProt O43186 1-299); details: protein: recombinant; tags: N-terminal GST; dsDNA, one strand shown
# Sequence of CRX (O43186 whole entry): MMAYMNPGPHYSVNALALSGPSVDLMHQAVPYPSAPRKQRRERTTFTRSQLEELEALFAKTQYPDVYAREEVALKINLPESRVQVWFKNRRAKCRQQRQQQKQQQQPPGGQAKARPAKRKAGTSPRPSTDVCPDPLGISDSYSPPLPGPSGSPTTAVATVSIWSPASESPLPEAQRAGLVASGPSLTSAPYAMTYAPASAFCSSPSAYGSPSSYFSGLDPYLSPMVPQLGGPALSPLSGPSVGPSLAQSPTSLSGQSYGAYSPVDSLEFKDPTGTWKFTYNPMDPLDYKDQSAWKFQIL
# Outline: as §1
# [19] = target: ETV1 (Homo sapiens, UniProt P50549 1-477); details: protein: recombinant; tags: N-terminal GST; dsDNA, one strand shown
# Sequence of ETV1 (P50549 whole entry): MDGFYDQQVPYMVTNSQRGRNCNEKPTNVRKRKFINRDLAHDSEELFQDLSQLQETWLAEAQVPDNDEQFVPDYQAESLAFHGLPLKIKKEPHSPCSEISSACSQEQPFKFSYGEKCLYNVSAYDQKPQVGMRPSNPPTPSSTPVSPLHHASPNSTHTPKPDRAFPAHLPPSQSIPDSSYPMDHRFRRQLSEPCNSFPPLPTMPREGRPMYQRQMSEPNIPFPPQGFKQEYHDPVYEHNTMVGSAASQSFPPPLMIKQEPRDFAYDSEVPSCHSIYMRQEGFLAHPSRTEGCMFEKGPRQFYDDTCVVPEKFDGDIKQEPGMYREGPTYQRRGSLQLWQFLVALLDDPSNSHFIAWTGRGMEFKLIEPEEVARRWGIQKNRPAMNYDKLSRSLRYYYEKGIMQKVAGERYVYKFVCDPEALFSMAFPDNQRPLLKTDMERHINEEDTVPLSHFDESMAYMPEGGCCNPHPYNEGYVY
# Outline: as §1
sequence,measurement,setting,value
ATGCCC,binding signal,[1],"1.38 fold enrichment (6-mer frequency, TF over GST control)"
same,binding signal,[2],"1.38 fold enrichment (6-mer frequency, TF over GST control)"
same,binding signal,[3],"1.33 fold enrichment (6-mer frequency, TF over GST control)"
same,binding signal,[4],"1.28 fold enrichment (6-mer frequency, TF over GST control)"
same,binding signal,[5],"1.32 fold enrichment (6-mer frequency, TF over GST control)"
same,binding signal,[6],"1.26 fold enrichment (6-mer frequency, TF over GST control)"
same,binding signal,[7],"1.2 fold enrichment (6-mer frequency, TF over GST control)"
same,binding signal,[8],"1.23 fold enrichment (6-mer frequency, TF over GST control)"
same,binding signal,[9],"1.2 fold enrichment (6-mer frequency, TF over GST control)"
same,binding signal,[10],"1.34 fold enrichment (6-mer frequency, TF over GST control)"
same,binding signal,[11],"1.28 fold enrichment (6-mer frequency, TF over GST control)"
same,binding signal,[12],"1.19 fold enrichment (6-mer frequency, TF over GST control)"
same,binding signal,[13],"1.54 fold enrichment (6-mer frequency, TF over GST control)"
same,binding signal,[14],"1.33 fold enrichment (6-mer frequency, TF over GST control)"
same,binding signal,[15],"1.36 fold enrichment (6-mer frequency, TF over GST control)"
same,binding signal,[16],"1.26 fold enrichment (6-mer frequency, TF over GST control)"
same,binding signal,[17],"1.34 fold enrichment (6-mer frequency, TF over GST control)"
same,binding signal,[18],"1.12 fold enrichment (6-mer frequency, TF over GST control)"
same,binding signal,[19],"1.31 fold enrichment (6-mer frequency, TF over GST control)"

# — paper PMC7862700, “An all-to-all approach to the identification of sequence-specific readers for epigenetic DNA modifications on cytosine”
